Reference: PubChem BioAssay AID652235 (Sanford-Burnham Center for Chemical Genomics, 2013)
Some of the results follow. Unmarked numbers belong to inactive results. Activity calls are given as the source filed them.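 The calls were made as follows: active = inhibition of at least 50% in the primary cell screen; inactive = the rest.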

Each molecule was assayed against Matrix metalloproteinase-14 (Homo sapiens) (UniProt P50281) (assay: MT1-MMP activation inhibitors, hit retest, confirmation, single concentration, fluorescence, HT1080 RFP-PRO-GFP cells (AID 652235)). Conditions: GFP and RFP fluorescence ratio, overnight, at 20 µM, hits give high values.

Structure (SMILES) | inhibition
O=P(O)(CP(=O)(c1ccccc1)c1ccccc1)c1ccccc1 | -1.14%
O=C(NNc1c2ccccc2nc2ccccc12)c1cc2ccccc2cc1O | 52.9% (active)
CN=C1C=C/C(=N/N=c2\ccn(O)cc2C)C=C1C | 43.7%
Nc1ccc(Nc2ccccc2)cc1 | 12.6%
COc1ccc(C)cc1Nc1nc(-c2c(C)[nH]c3ccccc23)cs1 | 4.82%
O=C(c1cccc(Cl)c1)N1CCN(Cc2ccccc2)CC1 | -1.11%
O=c1ccc2c(-c3ccccc3S(=O)(=O)O)c3ccc(O)c(O)c3oc-2c1O | 48.5%
O=C1CCCC(O)=C1N=Nc1ccc(S(=O)(=O)N2CCOCC2)cc1 | 4.19%
Cc1cc2ccccc2n1CCNC(=O)COc1ccc2ccccc2c1 | 6.16%
